The target of the test is Myc;MaxL (Homo sapiens;Homo sapiens, UniProt P01106-1;P61244 1-439;1-160, |). Kind of test: universal protein-binding microarray (PBM); PBS-based mixture, 10 nM His-tagged protein dimer, 2% milk, 200 ng/uL BSA, 50 ng/uL salmon testes DNA, 0.02% TX-100; detection with Alexa 488 anti-His antibody;; high values mean tight binding.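 Also: fluorescence intensity normalized to that of the highest-ranked 8-mer.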 The conditions noted are these: protein: recombinant;recombinant; tags: C-terminal His-tag (pET21a);C-terminal His-tag (pET21a); copies: 1;1; dsDNA, one strand shown.
Chain of Myc;MaxL (P01106 16-454, chain 1 of 2): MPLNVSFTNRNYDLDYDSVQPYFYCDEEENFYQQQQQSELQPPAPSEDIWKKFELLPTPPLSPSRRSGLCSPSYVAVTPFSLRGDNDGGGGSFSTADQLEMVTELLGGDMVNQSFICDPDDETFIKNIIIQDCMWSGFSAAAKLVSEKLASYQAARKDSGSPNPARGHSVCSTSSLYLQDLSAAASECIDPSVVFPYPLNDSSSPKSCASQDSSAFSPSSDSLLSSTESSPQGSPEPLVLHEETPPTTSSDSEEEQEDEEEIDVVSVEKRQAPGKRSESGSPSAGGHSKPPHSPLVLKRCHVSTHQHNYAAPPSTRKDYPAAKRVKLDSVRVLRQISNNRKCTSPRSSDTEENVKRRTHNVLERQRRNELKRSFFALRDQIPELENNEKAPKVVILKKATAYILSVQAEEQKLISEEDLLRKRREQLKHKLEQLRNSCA
Chain of Myc;MaxL (P61244 whole entry, chain 2 of 2): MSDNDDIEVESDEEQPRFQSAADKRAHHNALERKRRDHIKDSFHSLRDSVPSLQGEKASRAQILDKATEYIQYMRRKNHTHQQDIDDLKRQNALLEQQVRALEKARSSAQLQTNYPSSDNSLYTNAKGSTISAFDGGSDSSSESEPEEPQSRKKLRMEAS
For CACGTGGG, the binding signal worked out at 0.757 normalized occupancy.

Take ACACGTGC: the binding signal was 0.766 normalized occupancy.

Turning to AACACGTG, the binding signal stood at 0.784 normalized occupancy.

With ACACGTGT, the binding signal was 0.833 normalized occupancy.

As for CACGTGTC, the binding signal is 0.761 normalized occupancy.

With CCACGTGC, the binding signal was 0.978 normalized occupancy.

As to CACGTGCC, the binding signal amounted to 0.732 normalized occupancy.

Take CCACGTGG: the binding signal came out at 0.959 normalized occupancy.

For CACGTGGA, the binding signal stood at 0.81 normalized occupancy.

For the sequence ACCACGTG, the binding signal stood at 0.875 normalized occupancy.

On to CACGTGCG, for which the binding signal came out at 0.798 normalized occupancy.

As for AGCACGTG, the binding signal worked out at 0.947 normalized occupancy.

On to CACGTGGC, for which the binding signal came out at 0.927 normalized occupancy.

For ACACGTGG, the binding signal was found to be 0.895 normalized occupancy.

Values taken from article PMC4242493, “Sequence specificity incompletely defines the genome-wide occupancy of Myc”.
